Sampled rows, rich in hits. Any-hit rate of the full collection: about 19%.
Pf growth 48h: inhibits P. falciparum growth in the first generation, 48 h. hit rate 5.9% among 310,000. Potency, µM (top dose mostly 28.7 µM), actives largely listed as inhibitors. P. falciparum luciferase growth in erythrocytes, 48 h
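Firefly luciferase activity from engineered P. falciparum reports growth; inhibitors lower the luminescent signal. Cultures contained 2% hematocrit erythrocytes at 0.1% final parasitemia.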
Cycloheximide cs: counter-screen hit for Shiga toxin inhibitors, cycloheximide | hit rate 12% among 300,000 | cell reporter, cycloheximide protein synthesis inhibition counterscreen | max response, % | AID 2314; in the data active = max response mostly above about 13%, no sharp cut-off; inactive = mostly below about 14%; also: read at 38.3 µM for the half of the compounds with a filed dose
Shiga toxin inh: blocks Shiga toxin action in Vero cells. inhibition, % at 38.7 µM. Vero cells, Shiga toxin protein synthesis inhibition reporter. hit rate 9.2% among 290,000; in the data active = inhibition mostly above about 28%, no sharp cut-off; inactive = mostly below about 43%
Marburg entry inh: inhibitors of Marburg virus binding or cell entry. Marburg virus pseudotyped entry inhibition, cell reporter. Potency, µM (titrated, usually from 37.8 µM), most hits filed as inhibitors. hit rate 1.8% among 300,000. AID 540276; calls by dose curve; tested in HEK293 cells
Pf growth 96h: P. falciparum growth inhibition at 96 hour, primary screen for plastid delayed-death inhibitors. P. falciparum luciferase reporter growth, 96 h. Potency, µM (titrated, usually from 28.7 µM), usual class: inhibitors. hit rate 6.9% among 320,000. AID 504834
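Cell-based qHTS: luciferase-tagged P. falciparum in erythrocytes (2% hematocrit, 0.05% parasitemia final) incubated with compounds for 96 hours, 37 C, 5% CO2; luciferase detection reagent then added and luminescence measured.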
LASV entry inh: inhibitors of Lassa virus binding or cell entry | Lassa virus pseudotype entry inhibition, cell reporter | Potency, µM (doses to about 37.9 µM), most hits filed as inhibitors | hit rate 1.2% among 300,000; calls by dose curve; tested in HEK293 cells; also: nearly all actives have a fitted effect of over 50% in size
Large screens that a line does not name were inactive. Unless noted, calls follow the shape of the dose curve; as a rule, active = well fitted inhibition curve with a large enough effect; inconclusive = small, poorly fitted or top-dose-only effect, or another doubt; inactive = no such curve, though single readings can be large or run the other way.

CSc1ncccc1C(=O)OCC(=O)NCc1ccccc1	Pf growth 96h inconclusive (no result: Cycloheximide cs, Shiga toxin inh)
COC(=O)c1ccc(CNC(=O)COC(=O)CC23CC4CC(CC(Br)(C4)C2)C3)cc1	Pf growth 48h inconclusive
Cn1c(Cn2c(=O)sc3ccccc32)nnc1SCC(=O)Nc1ccc(Cl)cc1	Pf growth 96h 10µM (no result: Marburg entry inh, LASV entry inh)
CCCCOC(=O)Cn1c(=O)c2c(nc(Br)n2Cc2ccccc2)n(C)c1=O	Pf growth 48h 9.3µM, Pf growth 96h inconclusive
O=C(Nc1nccs1)NC1CCCCC1	Pf growth 48h 2.9µM
Cc1ccc(S(=O)(=O)C2C(=O)N(C)C3(C)CC2c2ccccc2O3)cc1C (configuration not stated)	Marburg entry inh inconclusive
CCOC(=O)c1c(NC(=O)OC)sc(C(=O)N(CC)CC)c1C	Pf growth 48h 5.9µM, Pf growth 96h inconclusive
Cc1ccc(NC(=S)NNC(=S)Nc2cccc(C(F)(F)F)c2)cc1	Pf growth 48h inconclusive, Pf growth 96h inconclusive
C[C@@H](C(=O)NCC1CC1)[C@H]1C[C@]1(C)[C@H](NC(=O)OCc1ccccc1)c1ccccc1	Pf growth 96h inconclusive, LASV entry inh inconclusive
O=C(Nc1nc(=O)c2ccccc2s1)c1ccc(Cl)cc1	Cycloheximide cs 19
Cc1ccc(NC(=O)c2ccc3c(c2)OCCO3)cc1	Marburg entry inh 13µM, LASV entry inh 4.5µM
COc1cccc(CC(=O)Nc2nc(C)cs2)c1	Cycloheximide cs 43, Shiga toxin inh 72, Marburg entry inh inconclusive
Cc1ccc(NS(=O)(=O)c2c(C)[nH]c(=O)[nH]c2=O)cc1F	Pf growth 96h inconclusive (no result: Marburg entry inh, LASV entry inh)
Cc1ccc(OC(=O)C2CSC3(C)CCC(=O)N23)c(Br)c1 (configuration not stated)	Pf growth 96h 5.9µM (no result: Cycloheximide cs, Shiga toxin inh)
O=[N+]([O-])c1ccc(S(=O)(=O)c2ccccc2)nc1	Pf growth 48h 2.9µM, Pf growth 96h 1.7µM (no result: Marburg entry inh, LASV entry inh)
Cc1cccc(C)c1-n1ncc(C(=O)NC2CCCC2)c1C1CCNCC1	none (no result: Marburg entry inh, LASV entry inh)
O=C(CCn1ccc([N+](=O)[O-])n1)NC1CCCCCC1	none
COC(=O)c1cccc(NC(=S)Nc2ccccc2Cl)c1	none
CSc1ccc(CN(C)C(=O)CCNS(=O)(=O)c2ccc(C)c(C)c2)cc1	Pf growth 48h 3.7µM, Pf growth 96h inconclusive (no result: Cycloheximide cs, Shiga toxin inh)
C(=N\n1cnnc1)/c1ccc(OCc2cccc3ccccc23)cc1	Cycloheximide cs 20, Marburg entry inh inconclusive, LASV entry inh inconclusive (no result: Pf growth 48h)
CCCOc1ccc(/C(O)=C2/C(=O)C(=O)N(CCCn3ccnc3)C2c2ccc(C)o2)cc1 (configuration not stated)	none
COc1ccc(C(=O)C2CCCN(C(=O)c3ccc(F)cc3)C2)cc1OC (configuration not stated)	LASV entry inh inconclusive
CCN(CC)c1ccc(NC(=O)C2=CC=CN3CCS(=O)(=O)N=C23)cc1	none (no result: Cycloheximide cs, Shiga toxin inh, Marburg entry inh, LASV entry inh)
O=C(NC1CCCCC1)C1CCN(C(=O)NCc2ccccc2)CC1	none (no result: Pf growth 96h)
CC(C)c1ccc(N(CC(=O)NC2CCCCC2)C(=O)CCC(=O)Nc2ccccn2)cc1	Pf growth 48h inconclusive
CCCC(=O)c1cc2c(cc1NC(=O)c1cccs1)OCCO2	Pf growth 96h inconclusive
CC(=O)c1cccc(NC(=O)CSCc2ccc(Br)cc2)c1	none
COc1cccc2c(=O)n(CC(=O)NCCc3ccccc3)ccc12	Pf growth 48h 1.9µM, Pf growth 96h 3.3µM (no result: Marburg entry inh, LASV entry inh)
COc1ccc(/C=N/N2C(=O)c3ccccc3C2=O)cc1	Shiga toxin inh 33, Marburg entry inh inconclusive
CC(C)NC(=O)c1cccc(NC(=O)CC2SC(N3CCCCC3)=NC2=O)c1 (configuration not stated)	Pf growth 48h inconclusive, Marburg entry inh inconclusive (no result: Cycloheximide cs, Shiga toxin inh)
COc1ccc(CCNC(=O)CSc2cccc3cccnc23)cc1OC	Marburg entry inh inconclusive
O=C(NCCCN1CCN(Cc2ccccc2)CC1)C1CCN(c2nnc(-n3cccc3)s2)CC1	Pf growth 48h inconclusive, Marburg entry inh inconclusive
Cc1cccc(NC(=O)CSCC(=O)N(CCC(C)C)c2c(N)n(Cc3ccccc3)c(=O)[nH]c2=O)c1	Marburg entry inh inconclusive, Pf growth 96h inconclusive, LASV entry inh 10µM (no result: Cycloheximide cs, Shiga toxin inh)
O=C(Nc1ncc(Cc2cccc(C(F)(F)F)c2)s1)c1ccc(-c2cccc([N+](=O)[O-])c2)o1	Pf growth 48h inconclusive, Marburg entry inh 15.8µM, LASV entry inh inconclusive
CCOC(=O)C1CCN(S(=O)(=O)c2ccc3c(c2)CC(=O)N3)CC1	Pf growth 48h 11.7µM (no result: Marburg entry inh, LASV entry inh)
CCc1c(C(=O)NN2C(=O)C3CCCCC3C2=O)csc1C (configuration not stated)	none
COc1cc(C(=O)NNC(=O)C2CSC3(C)CCC(=O)N23)cc(OC)c1OC (configuration not stated)	none (no result: Cycloheximide cs, Shiga toxin inh, Marburg entry inh, LASV entry inh)
COc1ccc(CCNC(=O)c2cc(=O)[nH]c3ccc(S(=O)(=O)N4CCCCC4C)cc23)cc1OC (configuration not stated)	none (no result: Pf growth 48h, Cycloheximide cs, Shiga toxin inh, Marburg entry inh, Pf growth 96h)
O=C(CCC(=O)c1ccc(F)cc1)NC1CCCN(Cc2ccccc2F)C1 (configuration not stated)	Pf growth 96h 13µM (no result: Shiga toxin inh, Marburg entry inh, LASV entry inh)
CCC(NC(=O)NC1=NCCS1)(C(F)(F)F)C(F)(F)F	Pf growth 96h 0.21µM
CCCCC(=O)Nc1nc2ccc(C(=O)OC)cc2s1	Cycloheximide cs 27, Shiga toxin inh 97 (no result: Marburg entry inh, LASV entry inh)
COc1ccc(C(NC(C)=O)c2ccc3cccnc3c2O)c(OC)c1 (configuration not stated)	Pf growth 48h 1.7µM, Marburg entry inh inconclusive, Pf growth 96h 3.3µM, LASV entry inh 6.3µM
O=C(NC(=S)Nc1ccccc1N1CCOCC1)c1ccc(Br)cc1	Pf growth 48h inconclusive (no result: Marburg entry inh, LASV entry inh)
O=C(c1ccco1)N1N=C(c2ccccc2)CC1c1ccc2nccnc2c1 (configuration not stated)	Pf growth 48h inconclusive, Cycloheximide cs 16, Pf growth 96h 7.4µM
Cc1cc(/C=C(/C#N)c2cccc(Cl)c2)c(C)n1C	Cycloheximide cs 19.2, Marburg entry inh inconclusive, Pf growth 96h inconclusive
Cc1ccc(NC(=O)c2ccc(NCCN)c([N+](=O)[O-])c2)cc1	Pf growth 48h inconclusive, Cycloheximide cs 20.0, Shiga toxin inh 33.4, Pf growth 96h inconclusive, LASV entry inh inconclusive
COc1ccc(NC(=O)Nc2nnc(-c3ccccc3SCc3ccccc3)s2)cc1	none (no result: Pf growth 48h, Pf growth 96h)
Cc1cccc(C)c1NC(=O)CN(C)c1ccc(C(F)(F)F)cn1	Pf growth 96h inconclusive
COc1ccc(C2Nc3ccccc3C(=O)N2NS(=O)(=O)c2ccc(C)cc2)cc1OC (configuration not stated)	Pf growth 96h inconclusive
CCc1cccc(NC(=O)CCNS(=O)(=O)c2cc(Br)cnc2N)c1	Pf growth 48h 13µM (no result: Marburg entry inh, LASV entry inh)
CC(C)(C)c1ccc(C(=O)c2c[nH]c(C(=O)NCCCN3CCOCC3)c2)cc1	Pf growth 48h 13µM, Marburg entry inh inconclusive, Pf growth 96h 10µM
Cc1ccccc1C(=O)Nc1cccc(C(=O)N/N=C/c2cc(Cl)cc([N+](=O)[O-])c2O)c1	none (no result: Marburg entry inh, LASV entry inh)
Cn1nnnc1SCC(=O)Nc1ccccc1Cc1ccccc1	Marburg entry inh inconclusive
O=[N+]([O-])c1ccc(O)c(/C=N/NC(=S)Nc2ccc(Cl)cc2Cl)c1	Pf growth 48h 2.08µM, Marburg entry inh inconclusive, Pf growth 96h 0.828µM, LASV entry inh inconclusive
N=S(=O)(O)Cc1noc2ccccc12	none (no result: Pf growth 48h, Cycloheximide cs, Shiga toxin inh, Pf growth 96h)

Bioassay records from PubChem BioAssay.
